A selection: hits, their analogues and other compounds. The true share with any hit is near 2.5%.
Pol kappa inh: inhibitors of human DNA polymerase kappa | purified Pol kappa, fluorescent DNA synthesis assay, 10 min | Potency, µM (highest dose often 107 µM), actives largely listed as inhibitors | hit rate 0.53% among 400,000 | AID 588579
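10 nM Pol kappa was preincubated with compounds for 15 min at room temperature. Reaction started with 50 nM (final) substrate. Fluorescence read kinetically at 0 and 10 min.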
L3MBTL1 inh: blocks human L3MBTL1; Q9Y468; AlphaScreen L3MBTL1–H3K9me1 peptide binding; Potency, µM (titrated, usually from 57.1 µM), actives largely listed as inhibitors; hit rate 0.66% among 230,000; AID 485360; further: nearly all actives have a fitted effect of over 60% in size
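L3MBTL1 (50 nM) pre-complexed 30 min with biotinylated H3(1-15)K9me1 peptide (75 nM), then compounds added for 30 min at room temperature; AlphaScreen streptavidin donor/nickel chelate acceptor beads (10 ug/mL final) read after 30 min dark incubation.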
Pol eta inh: DNA polymerase eta (human) inhibition | Q9Y253 | recombinant Pol eta, fluorescent DNA replication assay | Potency, µM (titrated, usually from 114 µM), usual class: inhibitors | hit rate 1.2% among 390,000 | AID 588591
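Pol eta (10 nM) was preincubated with compounds for 15 min at room temperature, after which fluorescent replication substrate (50 nM final) was added to start the reaction. Fluorescence was read kinetically at 0 and 10 min.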
WRN helicase inh: WRN helicase (human) inhibition. Q14191. WRN helicase unwinding, fluorescent forked duplex, kinetic. Potency, µM (top dose mostly 114 µM), most hits filed as inhibitors. hit rate 0.46% among 360,000. AID 651768; further: nearly all actives have a fitted effect of over 55% in size
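WRN at 20 nM final was preincubated with compound for 15 min at room temperature; reaction started with 100 nM forked duplex oligonucleotide carrying fluorophore and quencher plus 2 mM ATP (final). Unwinding followed kinetically by red fluorescence (ex 525/em 598 nm).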
POLB inh: blocks human DNA polymerase beta activity | P06746 | Pol beta primer extension/strand displacement, fluorescence kinetic | Potency, µM (series often up to 114 µM), hits mostly inhibitors | hit rate 1.3% among 340,000 | AID 485314
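10 nM enzyme + cpd, 15 min RT; start with substrate 50 nM final; read 0 min and after 10 min RT. Corrected, normalized data; 4-parameter Hill curve fit.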
Pol iota inh: blocks human DNA polymerase iota activity; Q9UNA4; Pol iota fluorescent replication assay, 10 min; Potency, µM (highest dose often 115 µM), most hits filed as inhibitors; hit rate 1% among 390,000
Target sequence (Q9UNA4 whole entry, looked up): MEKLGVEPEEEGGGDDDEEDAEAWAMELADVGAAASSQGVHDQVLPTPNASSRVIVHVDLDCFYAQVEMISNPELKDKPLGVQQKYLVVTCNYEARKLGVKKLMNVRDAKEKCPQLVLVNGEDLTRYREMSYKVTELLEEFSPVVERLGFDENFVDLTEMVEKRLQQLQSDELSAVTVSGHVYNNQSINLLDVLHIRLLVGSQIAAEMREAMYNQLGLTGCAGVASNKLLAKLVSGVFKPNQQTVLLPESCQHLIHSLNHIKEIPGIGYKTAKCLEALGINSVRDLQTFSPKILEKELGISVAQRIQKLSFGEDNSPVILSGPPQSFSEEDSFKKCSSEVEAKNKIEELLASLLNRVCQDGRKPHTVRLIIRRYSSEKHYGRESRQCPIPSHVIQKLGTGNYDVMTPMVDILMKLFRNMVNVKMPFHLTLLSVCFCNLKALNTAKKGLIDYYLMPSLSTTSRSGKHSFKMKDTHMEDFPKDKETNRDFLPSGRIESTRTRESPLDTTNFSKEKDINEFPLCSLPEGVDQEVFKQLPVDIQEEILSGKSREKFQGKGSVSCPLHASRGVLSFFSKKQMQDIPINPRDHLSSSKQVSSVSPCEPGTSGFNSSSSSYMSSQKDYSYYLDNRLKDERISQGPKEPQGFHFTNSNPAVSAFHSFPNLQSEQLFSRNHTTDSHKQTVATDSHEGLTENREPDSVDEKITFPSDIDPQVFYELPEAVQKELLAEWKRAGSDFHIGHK
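Fluorescent replication assay read twice, at 0 min and 10 min after adding 50 nM (final) substrate. Enzyme (10 nM) and compounds were first incubated 15 min at room temperature; enzyme-free buffer wells were negative controls.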
Numbers stand for hits; . = inactive; ? = inconclusive; / = no result given; ! = repeats disagree; [ ] = dose if it differs, or a comment. The call rests on the fitted dose curve; in most records, active means well fitted curve in the direction sought with a large enough effect; inconclusive means small, poorly fitted or top-dose-only effect, or another doubt; inactive means no such curve, though single readings can be large; an effect the other way counts as inactive or inconclusive.

SMILES	Pol kappa inh	L3MBTL1 inh	Pol eta inh	WRN helicase inh	POLB inh	Pol iota inh
CCc1ccc(NC(=O)Cn2c(=O)oc3cc(S(=O)(=O)NCc4ccccc4)ccc32)cc1	.	/	.	/	20µM	.
O=C1c2cccc(O)c2C(=O)c2c(O)cc(CO)cc21	.	/	.	.	/	?
O=C(Cn1c(=O)oc2cc(S(=O)(=O)N3CCCC3)ccc21)Nc1cccc(C(F)(F)F)c1	?	.	?	.	.	?
O=[N+]([O-])c1cc(O)c(O)c([N+](=O)[O-])c1	16µM!	.	?	.	.	?
O=C1NC(=S)N(c2ccc(F)cc2)C(=O)/C1=C/c1ccco1	/	.	/	/	0.56µM	/
Cc1ccc(-n2c(C)cc(/C=C3/C(=O)NC(=O)N(C)C3=O)c2C)cc1	.	.	.	.	.	?
CN1CC=C(/C=C/c2ccc(-c3ccccc3)cc2)CC1	.	.	.	.	.	.
Cc1cc(C)cc(N2C(=O)NC(=O)/C(=C/c3cccn3-c3ccc(Cl)cc3)C2=O)c1	.	.	79µM	.[11.6 µM]	.	?
CC1CCN(C(CC(=O)c2ccccc2)C(=O)c2ccccc2)CC1 (stereo not drawn)	.	/	.	7.9µM	/	?
COc1ccc2c(c1)NP(=S)(c1ccccc1)N2C (stereo not drawn)	.	/	.	.	/	.
O=C(O)c1ccc(Cl)nc1	.	.	.	.	.	.
COc1ccc(P2(=O)Nc3ccccc3N2)cc1	.	.	.	.	40µM	.
Nc1ccccc1C(=O)OC1CSC1	.	.[11.4 µM]	?	.	56µM	.
Cn1cc(/C=C2\C(=O)NC(=O)N(c3ccccc3)C2=O)c2ccccc21	.	/	25µM	.[11.6 µM]	.	?
CCOC(=O)c1c(-n2c(C)cc(/C=C3\C(=O)NC(=O)N(C)C3=O)c2C)sc2c1CCCC2	.	.	79µM	.	.	14µM
CCOC(=O)c1ccc(N=Cc2c(O)n(-c3ccccc3F)c(=S)[nH]c2=O)cc1	.	.	.	79µM	.	?
CO[C@H]1[C@@H](O)CC(OC2[C@@H](O)CC(OC3[C@@H](O)C[C@H](OC4CC[C@@]5(C)C(CCC6C5CC(O)[C@]5(C)[C@H](C7=CC(=O)OC7)CCC65O)C4)O[C@@H]3C)O[C@@H]2C)O[C@@H]1C (stereo partly drawn)	.[19.4 µM]	/	/	/	/	/
CC(C)(C)n1cccc1/C=C1\C(=O)NC(=O)N(c2ccccc2)C1=O	.	.	.	.	.	?
C1CCC2S[C@H]3CCCCC3NC2C1 (stereo partly drawn)	.	/	.	.	.	.
CCOP(=S)(OCC)SCSc1ccc(Cl)cc1	15µM	/	/	/	/	/
CN(C)C(=O)Oc1ccc(Cl)c2ccccc12	.	/	.	.	.	.
COc1ccc2c(c1)C1(C(=O)O)CC=CCC1(C(=O)O)C2 (stereo not drawn)	.	/	.	.	/	.
Cc1nc2ccccc2c(=O)n1-c1ccc(F)cc1F	.	/	.	.	.	.
CCc1cccc(CC)c1NC1=NCCN1	.	/	/	/	/	/
Cc1cc(O)c2c(c1)C(=O)c1cc(O)cc(O)c1C2=O	?	/	?	.	11µM	?
SMILES	Pol kappa inh	L3MBTL1 inh	Pol eta inh	WRN helicase inh	POLB inh	Pol iota inh
CC1(C)OC(c2ccccc2)=C/C(=C/C=C2C(=O)NC(=O)NC2=O)O1	.	/	?	?	14µM	?
CC[N@+]1(C)CCC[C@@H](OC(=O)C(O)(c2ccccc2)c2ccccc2)C1	.[12 µM]	/	/	/	/	/
O=C(NC(=O)c1ccccc1Cl)Nc1ccc(OC(F)(F)F)cc1	.	/	/	/	/	/
O=c1[nH]c(=S)n(C2CC2)c(O)c1C=Nc1ccc2c(c1)OCO2	.	/	.	.	.	.
CC(C)CN(CC(C)C)c1ccc(C=C2C(=O)NC(=S)NC2=O)cc1[N+](=O)[O-]	?	?	25µM	56µM	50µM	18µM
CCCNC(=O)N1[C@H]2CC[C@@H]1C(C(=O)OC)=C(c1ccc(OC(F)(F)F)cc1)C2	.	.	.	.	/	.
O=C1OC(c2ccc(O)c(S(=O)(=O)O)c2)(c2ccc(O)c(S(=O)(=O)O)c2)c2c(Br)c(Br)c(Br)c(Br)c21	28µM	/	/	/	/	/
CCn1c(O)c(/C=N/NC(=O)c2ccncc2)c(=O)n(CC)c1=S	.	.	.	.	.	.
O=C1NC(=O)C(Sc2ccccc2[N+](=O)[O-])C(=O)N1	.	/	.	?	.	10µM
COC(=O)C1=C(c2cccc(OC)c2OC)C[C@@H]2CC[C@H]1N2C(=O)NC1CCCCC1	.	/	.	.	/	.
O=c1[nH]c(=S)n(Cc2ccco2)c(O)c1C=NCc1cccs1	50µM	/	22µM	?	13µM	22µM
CCOC(=O)c1ccc(NC(=O)c2c(O)[nH]c(=O)[nH]c2=O)cc1	.	7.1µM	?	.	20µM	.
CCN(CC(=O)Nc1ccc(NC(C)=O)cc1)C(=O)CSC(c1ccccc1)c1ccccc1	.	.	.	.	/	.
[Hg+][c]1ccccc1	.[19.4 µM]	/	/	/	/	14µM
O=c1[nH]c2ccccc2n1C1CCN(C(c2ccccc2OC(F)(F)F)c2nnnn2Cc2ccccc2)CC1 (stereo not drawn)	/	/	/	.	/	/
CN1[C@@H]2CC[C@H]1CC(O)C2 (stereo partly drawn)	.[12 µM]	/	/	/	/	/
CC[C@@]1(O)C(=O)OCc2c1cc1n(c2=O)Cc2cc3c(N)cccc3nc2-1	79µM	/	22µM	.	50µM	?
COC[C@H]1OC(=O)c2coc3c2[C@@]1(C)C1=C(C3=O)[C@@H]2CCC(=O)[C@@]2(C)C[C@H]1OC(C)=O	.	/	.	?	/	89µM
Cc1ccc(OCC(=O)N2CCN(CCc3ccncc3)CC2)cc1C	.	/	.	/	.	.
COC(=O)C1=C(c2cc3ccccc3o2)C[C@@H]2CC[C@H]1N2C(=O)NC(C)C	.	/	.	.	/	.
O=C1C=CC(=O)C(Cl)=C1	16µM	/	/	/	/	/
CC1OC(OC2C(O)CC(OC3C(O)CC(OC4CCC5(C)C(CCC6C5CCC5(C)C(C7=CC(=O)OC7)CCC65O)C4)OC3C)OC2C)CC(O)C1O (stereo not drawn)	.	/	/	/	/	/
COc1cc(/C=C2\C(=O)NC(=O)N(c3ccccc3)C2=O)cc(OC)c1O	.	/	.	.	.	25µM
CCCC(=O)O[C@@H]1[C@@H](C)[C@@]2(O)[C@@H](C=C(CO)C[C@]3(O)C(=O)C(C)=C[C@@H]23)[C@@H]2C(C)(C)[C@]12OC(=O)CCC	.	/	/	/	/	/
CC1(C)c2[nH]c3ccccc3c2C[C@@H]2C(=O)N(Cc3ccccc3F)C(=O)N21	.	/	.	/	/	.
